Values joined by “and” are separate entries in the source; they are usually repeats but may differ in a detail not shown here. Equal values may be shown once. Active and inactive are the calls of the source.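 How the source made its calls, unless noted: active means inhibition at or above 50% relative to wild type and mutant plate controls; inactive means inhibition below 50%.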
Key:
[1] = inhibitors of TNFa-induced NFkB p65 translocation, primary screen, imaging, HUVEC, MLSMR starter and 10KST1 sets (AID 438;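 active means inhibition above 20% together with a positive visual image hit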;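 further: compound added about 3h40 before a 20 min TNFalpha stimulation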;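 on inhibition: signal is the nuclear over cytoplasmic p65 intensity ratio per well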); conditions: HUVEC TNFa-induced p65 nuclear translocation; cell count: measured here: nuclei count (cytotoxicity indicator), at 2.08 µM; inhibition: at 2 µM, stronger effect = higher value, 0% TNFa-plus-vehicle, 100% no-TNFa wells
[2] = inhibitors of mutant huntingtin aggregation, primary screen, imaging, exon1htt(103Q)mCFP cells, high-content imaging (AID 483;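 active means visual image review flags a hit and inhibition of aggregation exceeds 20%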;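 further: compound exposure lasted 3 days before fixation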;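 on nuclei count: percent of the per-plate median nuclei count of sample wells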); conditions: exon1htt(103Q)mCFP cell line, aggregate imaging, at 2 µM; inhibition of aggregation: stronger effect = higher value; nuclei count: measured here: cell count, toxicity
[3] = inhibitors of E-selectin induction by TNFa, primary screen, imaging, HUVEC, immunofluorescence, MLSMR starter and 10KST1 sets (AID 487;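 active means visually confirmed hit in the image check and inhibition above 20%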;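 on inhibition: signal is fraction of cell area covered by stained E-selectin grains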;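 on nuclei count: 100% = median nuclei count of all wells on the same plate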); conditions: HUVEC TNFalpha-induced E-selectin immunofluorescence imaging, at 2 µM; inhibition: stronger effect = higher value; nuclei count: measured here: cell number, toxicity
[4] = DUSP6 inhibitors restoring Erk phosphorylation by chemical complementation, primary imaging in DUSP6-transfected HeLa (AID 609;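 active means compounds giving at least 50% inhibition in the cell-based MKP-3 phosphatase rescue imaging test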;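 on inhibition: phospho-Erk level distribution per well compared with pooled transfected vehicle control wells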); conditions: HeLa MKP-3 transfected, phospho-Erk imaging KS statistic, at 10 µM, cells stimulated with TPA for 15 min
[5] = target: Dual specificity protein phosphatase 6 (Homo sapiens) (UniProt Q16828); test: as above; conditions: HeLa MKP-3 transfected, phospho-Erk imaging KS statistic; at 10 µM; stronger effect = higher value; cells stimulated with TPA for 15 min
Dual specificity protein phosphatase 6 (Homo sapiens), sequence (Q16828 whole entry, looked up): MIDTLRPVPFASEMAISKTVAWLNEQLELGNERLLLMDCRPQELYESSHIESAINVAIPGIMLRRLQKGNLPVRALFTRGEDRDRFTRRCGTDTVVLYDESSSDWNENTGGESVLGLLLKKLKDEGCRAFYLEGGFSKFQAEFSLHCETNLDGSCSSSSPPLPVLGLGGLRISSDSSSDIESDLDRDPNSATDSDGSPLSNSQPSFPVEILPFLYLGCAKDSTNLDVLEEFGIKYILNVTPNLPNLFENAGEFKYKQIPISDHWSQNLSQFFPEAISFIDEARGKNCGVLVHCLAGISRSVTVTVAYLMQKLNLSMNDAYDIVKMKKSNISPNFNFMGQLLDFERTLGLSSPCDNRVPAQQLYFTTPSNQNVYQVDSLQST

[6] = target: Voltage-gated potassium channel subunit beta-2 (Rattus norvegicus) (UniProt P62483); test: KvBeta enzyme negative modulators, primary screen, biochemical, NADPH fluorescence (AID 622;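 active means fluorescence slope higher than the sample average by over 3 SD, cut at about -0.22 in these data, passing the limit was not always enough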;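 further: slope of raw intensity against log time taken from 70 to 1610 s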); conditions: recombinant KvBeta, 4-cyanobenzaldehyde reduction, at 10 µM, stronger effect = higher value
Voltage-gated potassium channel subunit beta-2 (Rattus norvegicus), sequence (P62483 whole entry, looked up): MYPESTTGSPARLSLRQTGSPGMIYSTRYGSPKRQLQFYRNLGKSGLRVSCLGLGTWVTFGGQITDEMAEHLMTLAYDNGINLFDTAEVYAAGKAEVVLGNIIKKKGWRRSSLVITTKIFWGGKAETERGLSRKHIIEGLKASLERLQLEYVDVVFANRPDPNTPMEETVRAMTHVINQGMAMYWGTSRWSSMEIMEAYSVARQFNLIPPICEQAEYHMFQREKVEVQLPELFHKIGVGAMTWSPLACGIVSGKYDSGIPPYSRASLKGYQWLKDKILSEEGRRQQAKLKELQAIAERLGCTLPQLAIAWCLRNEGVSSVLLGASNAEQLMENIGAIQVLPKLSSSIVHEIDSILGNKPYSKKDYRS

[7] = target: Voltage-gated potassium channel subunit beta-2 (Rattus norvegicus) (UniProt P62483); test: KvBeta positive modulators, primary screen, biochemical, NADPH fluorescence (AID 623;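 active means NADPH fluorescence slope more negative than the mean of all samples by about 3 SD, 99.7% confidence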;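 further: fluorescence intensity change per second fitted from 20 to 320 s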); conditions: Recombinant KvBeta, NADPH fluorescence decrease slope, 10 min; at 10 µM; stronger effect = lower value
[8] = target: Alpha-2C adrenergic receptor (Homo sapiens) (UniProt P18825); test: modulators of alpha2C/GIRK thallium flux, primary screen, cell-based, HEK293 alpha2C/GIRK1/2 (AID 624;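 active means fluorescence slope after compound addition differing from the mean of all screened samples at 99.7% confidence, in either direction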;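 further: slope of fluorescence ratio to pre-addition baseline per second over 15 to 24 s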); conditions: thallium flux BTC fluorescence, at 10 µM, actives lie on both sides
Alpha-2C adrenergic receptor (Homo sapiens), sequence (P18825 whole entry, looked up): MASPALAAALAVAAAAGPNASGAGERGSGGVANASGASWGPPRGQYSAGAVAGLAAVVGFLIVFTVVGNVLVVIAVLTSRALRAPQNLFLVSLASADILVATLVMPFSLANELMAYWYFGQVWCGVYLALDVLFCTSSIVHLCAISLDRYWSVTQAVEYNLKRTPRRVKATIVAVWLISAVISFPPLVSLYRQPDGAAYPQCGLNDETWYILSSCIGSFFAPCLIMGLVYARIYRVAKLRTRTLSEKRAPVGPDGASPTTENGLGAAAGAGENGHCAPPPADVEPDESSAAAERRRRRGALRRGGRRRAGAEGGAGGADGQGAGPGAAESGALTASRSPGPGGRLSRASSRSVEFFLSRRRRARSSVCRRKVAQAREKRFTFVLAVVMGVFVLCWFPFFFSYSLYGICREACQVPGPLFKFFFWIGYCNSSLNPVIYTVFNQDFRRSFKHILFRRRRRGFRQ

[9] = inhibitors of larval lipid processing in zebrafish, primary screen, whole organism, PED6 fluorescence, gall bladder and intestine (AID 686;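 active means a full or partial loss of lipid-probe fluorescence in the fish gall bladder, intestine or both, judged by eye; inactive means no fluorescence loss, or compound toxic to the fish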;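 further: larvae 5 to 7 days old with five fish per well; signal comes from phospholipase A2 cleavage of quenched PED6 carried via bile; overnight exposure to compound and PED6 before scoring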); conditions: Zebrafish larvae PED6 lipid processing, fluorescence scoring; screened at 20 µM (by protocol)
[10] = inhibitors of Chlamydomonas gravitaxis, primary screen, whole organism, Chlamydomonas reinhardtii, WT vs cilia-less mutant, absorbance, 96-well (AID 463189); conditions: OD600 absorbance, 2 days, at 10 µM, stronger effect = higher value;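 further: 0% = wild type cc124 cells in DMSO and 100% = ciliumless bld1 mutant cells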
[11] = inhibitors of Sendai virus-induced IRF3 signaling, primary screen, TLR/RLR signaling modifier project, cell-based, Sendai virus stimulus, luciferase, 10K MLSCN set (AID 602276;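 active means inhibition at or above 50% at 10 µM; inactive means inhibition below 50%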;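 further: firefly luciferase from ISG56 promoter only with Renilla not read in this screen; 0% = Sendai virus plus DMSO and 100% = medium plus DMSO without virus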); conditions: HEK293 RL24 IRF3 luciferase reporter, at 10 µM, stronger effect = higher value
[12] = inhibitors of poly I:C-induced TLR3 signaling, primary screen, cell-based, poly I:C stimulus, luciferase, 10K MLSCN set (AID 602277;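 active means inhibition of the reporter signal at or above 50%; inactive means inhibition below 50%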); conditions: HEK293-TLR3 RL24 IRF3 luciferase reporter, at 10 µM, stronger effect = higher value
[13] = measured here: cell density z-score
[14] = measured here: nuclear c-Myc green intensity z-score
[15] = measured here: nuclear pErk red intensity z-score, stronger effect = higher value

Structure (SMILES)	cell count [1]	inhibition [1]	inhibition of aggregation [2]	nuclei count [2]	inhibition [3]	nuclei count [3]	z-score [4, 13]	z-score [4, 14]	z-score [4, 15]	inhibition [5]	fluorescence slope [6]	NADPH fluorescence slope [7]	slope [8]	outcome [9]	inhibition [10]	inhibition [11]	inhibition [12]
CCCCCCCC(=O)OCC(=O)[C@@]1(O)CC[C@H]2[C@@H]3CCC4=CC(=O)CC[C@]4(C)[C@H]3[C@@H](O)C[C@@]21C	531	-8.2% (inactive)	-25.1% (inactive)	92.7%	3.4% (inactive)	107%	-0.552	-1.25	-0.122	-8.38% (inactive)	-0.503 (inactive)	-5.1e-05 (inactive)	0.0075 (inactive)	inactive	-10.8% (inactive)	15.2% (inactive)	49.5% (inactive)
O=C1NC2c3ccccc3C(=O)N2c2c1cnn2-c1ccccc1 (centres undefined)	603	-7.1% (inactive)	-11.1% (inactive)	111%	-48.5% (inactive)	146%	0.407	0.889	-0.995	7.83% (inactive)	-0.425 (inactive)	-1.7e-05 (inactive)	0.00503 (inactive)	inactive	14.6% (inactive)	-6.19% (inactive)	6.35% (inactive)
C[C@@H]1C[C@H]2[C@@H]3C[C@H](F)C4=CC(=O)C=C[C@]4(C)[C@@]3(F)[C@@H](O)C[C@]2(C)[C@@]1(O)C(=O)COC(=O)C(C)(C)C	563	1.4% (inactive)	-3% (inactive)	51.7%	-36.8% (inactive)	92.6%	0.404	-0.122	-1.39	5.42% (inactive)	-0.475 (inactive)	-6.6e-05 (inactive)	0.00583 (inactive)	inactive	-9.6% (inactive)	2.87% (inactive)	35.9% (inactive)
COc1ccc(-n2c(SCC(N)=O)nc3sc4c(c3c2=O)CCN(C)C4)cc1	537	-5.6% (inactive)	32% (inactive)	58%	-51.4% (inactive)	134%	-0.15	1.95	-0.53	-2.69% (inactive)	-0.305 (inactive)	-1.8e-06 (inactive)	0.00454 (inactive)	inactive	-8.09% (inactive)	-4.01% (inactive)	0.612% (inactive)
CC(C)(S)[C@@H](N)C(=O)O	657	-4.4% (inactive)	-5.6% (inactive)	105%	-120% (inactive)	138%	1.21	-0.53	-0.44	3.45% (inactive)	-0.482 (inactive)	-4.6e-05 (inactive)	0.00423 (inactive)	inactive	-3.9% (inactive)	22.7% (inactive)	43.2% (inactive)
c1ccc(CN(CC2=NCCN2)c2ccccc2)cc1	455 and 493	0% (inactive) and 19.7% (inactive)	9.9% (inactive) and 6.3% (inactive)	97.2% and 85%	-8.6% (inactive) and -65.1% (inactive)	98.7% and 128%	0.164 and -0.173	0.692 and 0.37	-0.518 and 0.488	8% (inactive) and 13.3% (inactive)	-0.512 (inactive) and -0.523 (inactive)	-3e-05 (inactive) and -2.5e-05 (inactive)	0.00381 (inactive) and 0.00497 (inactive)	inactive	-11.5% (inactive) and 25.6% (inactive)	-7.89% (inactive) and 7.92% (inactive)	0.563% (inactive) and 36.8% (inactive)
CCCC(CCC)C(=O)OC1C[C@H]2CC[C@@H](C1)[N+]2(C)C (some centres undefined)	587	-4.2% (inactive)	35.6% (inactive)	88.1%	-72.6% (inactive)	132%	0.0581	0.732	-0.0735	9.37% (inactive)	-0.488 (inactive)	-5e-05 (inactive)	0.0052 (inactive)	inactive	17.7% (inactive)	18.2% (inactive)	42.2% (inactive)
CN(C)CCOc1ccccc1Cc1ccccc1	539	5.9% (inactive)	-17.6% (inactive)	92.7%	-66.7% (inactive)	118%	-0.59	1.74	-0.949	10.2% (inactive)	-0.506 (inactive)	2.6e-05 (inactive)	0.00455 (inactive)	inactive	147% (active)	17.7% (inactive)	43% (inactive)
CC(C)[N+](C)(CCOC(=O)C1c2ccccc2Oc2ccccc21)C(C)C	683	-4.8% (inactive)	-28.8% (inactive)	115%	-133% (inactive)	138%	-0.466	-0.573	0.578	-2.46% (inactive)	-0.487 (inactive)	2.5e-06 (inactive)	0.00524 (inactive)	inactive	0.683% (inactive) and 0.468% (inactive)	20.3% (inactive)	39.4% (inactive)
C=CCOc1nc2c(c(=O)n(C)c(=O)n2C)n1Cc1c(Cl)cccc1Cl	556	-2.9% (inactive)	-47.7% (inactive)	115%	14% (inactive)	113%	-0.686	2.36	-0.556	-4.7% (inactive)	-0.502 (inactive)	-0.000118 (inactive)	0.00485 (inactive)	inactive	-9.21% (inactive)	11.4% (inactive)	16% (inactive)
COc1cc(-c2nn3c(-c4cccnc4)nnc3s2)cc(OC)c1OC	561	-0.7% (inactive)	-9.6% (inactive)	103%	-152% (inactive)	134%	0.586	-0.752	-1.22	15.5% (inactive)	-0.41 (inactive)	-0.000121 (inactive)	0.0074 (inactive)	inactive	18.4% (inactive)	12.1% (inactive)	8.92% (inactive)
Brc1cccc(-c2cnc3n2CCCCC3)c1	517	-12.1% (inactive)	5.1% (inactive)	76.5%	-58.1% (inactive)	139%	0.246	-0.612	1.65	-8.95% (inactive)	-0.446 (inactive)	-0.000303 (inactive)	0.00481 (inactive)	inactive	59.2% (active)	-2.77% (inactive)	-38% (inactive)
COc1cc(/C=C/C(=O)CC(=O)/C=C/c2ccc(O)c(OC)c2)ccc1O	581	-5.9% (inactive)	-6.4% (inactive)	105%	-31.2% (inactive)	119%	-0.124	0.198	0.203	-8.38% (inactive)	-0.185 (active)	-1.1e-05 (inactive)	0.0285 (active)	inactive	102% (active)	7.07% (inactive)	6.1% (inactive)
CCC(=O)c1ccc(O)cc1	663	0.5% (inactive)	-14% (inactive)	101%	-19.7% (inactive)	118%	-0.298	-0.183	0.759	19% (inactive)	-0.496 (inactive)	8.5e-06 (inactive)	0.00491 (inactive)	inactive	-6.67% (inactive)	13.6% (inactive)	5.36% (inactive)
CC1(C)CC(=O)C2=C(C1)N(CC1CCCO1)C(=O)C2(O)C(F)(F)F (centres undefined)	503	6.9% (inactive)	-2.8% (inactive)	108%	-123% (inactive)	123%	-0.368	0.41	-0.669	1.75% (inactive)	-0.492 (inactive)	-1.2e-05 (inactive)	0.00532 (inactive)	inactive	29.7% (inactive)	-0.648% (inactive)	98% (active)
Cc1cc(C)n(-c2nnc(C)n2/N=C/c2ccccc2F)n1	592	-10% (inactive)	-14.2% (inactive)	107%	-75.7% (inactive)	153%	0.554	1.09	-0.737	9.82% (inactive)	-0.53 (inactive)	-4.2e-05 (inactive)	0.00446 (inactive)	inactive	5.75% (inactive)	13.6% (inactive)	22% (inactive)
Cc1nn(C)cc1/C=N/O	677	-4.1% (inactive)	-2.1% (inactive)	83.6%	-8.8% (inactive)	140%	0.232	-1.13	-0.23	-1.12% (inactive)	-0.494 (inactive)	-0.000175 (inactive)	0.00422 (inactive)	inactive	7.83% (inactive)	15.8% (inactive)	19% (inactive)
CC1(C)O[C@@H]2C[C@H]3[C@@H]4C[C@H](F)C5=CC(=O)CC[C@]5(C)[C@H]4[C@@H](O)C[C@]3(C)[C@]2(C(=O)CO)O1	547	-0.5% (inactive)	-27.2% (inactive)	54.1%	1.2% (inactive)	102%	-0.857	-0.0426	0.461	-2.46% (inactive)	-0.476 (inactive)	-9e-05 (inactive)	0.00483 (inactive)	inactive	6.62% (inactive)	-7.22% (inactive)	22% (inactive)
CC(=O)[C@@]1(O)CC[C@H]2[C@@H]3C[C@H](C)C4=CC(=O)CC[C@]4(C)[C@H]3CC[C@@]21C	734	-6.2% (inactive)	0.8% (inactive)	108%	-107% (inactive)	113%	1.42	-0.494	-1.54	3.45% (inactive)	-0.486 (inactive)	-0.000112 (inactive)	0.0052 (inactive)	inactive	-2.53% (inactive)	-4.16% (inactive)	43.2% (inactive)
Cn1cnc2c1c(=O)[nH]c(=O)n2C	544	-10.8% (inactive)	-16.4% (inactive)	97%	-30.6% (inactive)	124%	-0.137	-0.093	1.06	-6.41% (inactive)	-0.513 (inactive)	1.2e-05 (inactive)	0.00542 (inactive)	inactive	8.14% (inactive) and 20.9% (inactive)	13.1% (inactive)	16.1% (inactive)
O=C(O)c1ccc(COc2c(F)c(F)c(F)c(F)c2F)o1	492	-12.2% (inactive)	-42.8% (inactive)	99.6%	-83.7% (inactive)	129%	0.991	-1.28	-0.83	-3.5% (inactive)	-0.433 (inactive)	-0.000148 (inactive)	0.00486 (inactive)	inactive	-7.74% (inactive)	-5.03% (inactive)	-6.07% (inactive)
COC(=O)CCC(=O)CN	462	-0.2% (inactive)	0.3% (inactive)	95.2%	-32.6% (inactive)	108%	-0.857	0.817	-0.467	14.6% (inactive)	-0.446 (inactive)	-6.5e-05 (inactive)	0.00417 (inactive)	inactive	-6.73% (inactive)	5.54% (inactive)	25.1% (inactive)
